Several values for one entry are separate records, joined by “and”; a condition that tells them apart may be missing. Identical values can stand only once. Hit rate of the full screen: of about 360,000 compounds, about 2,400 (0.67%) were called active.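 The calls were made as follows: active = inhibition above about 55% (limit read from the data); inconclusive = no clear call, values can overlap the other calls; inactive = the rest.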 This excerpt belongs to a sample that is enriched for actives.
Assay: LAMP-1 surface exposure blockers, TALL-104 cells – cell-based, flow cytometry, MLPCN library, primary screen (AID 651702)
Conditions: TALL-104 LAMP-1 surface exposure, at 10 µM, stronger effect = higher value, cells stimulated with thapsigargin and PMA

inhibition, inactive:
NC(=S)NN=C1CCCC(C(F)(F)F)C1 (stereo not given) -3%
CCOc1ccc(S(=O)(=O)N2CCN=C2Cc2ccccc2)cc1C 1.2%
COc1ccc(-c2cc(=O)oc3cc(OC(C)C(=O)NCC4CCC(C(=O)O)CC4)ccc23)cc1 (stereo not given) 19.5%
N#Cc1ccc(C(C(=O)NCc2ccccc2)n2c(=O)c(-c3ccco3)nc3ccccc32)cc1 (stereo not given) 1.3%
CC(C)c1ccc(-c2nn[nH]n2)cc1 21.6%
COc1ccc(C2=NS(=O)(=O)N(C)C(C(=O)N(C)Cc3ccccc3)=C2)cc1 -1.2%
Cc1cc(F)ccc1NC(=O)C(C)n1c2ccccc2c2nc(=O)cc(C)n21 (stereo not given) 0.1%
Cn1cnc(S(=O)(=O)Nc2ccc3c(c2)OCCO3)c1 5.9%
Cc1ccc(S(=O)(=O)NCCSC(C)(C)C)cc1 11%
O=C(O)C1CCN(c2ccc([N+](=O)[O-])cc2[N+](=O)[O-])CC1 -1.4%
CC(C)(C)NC(=O)CN(Cc1cccs1)C(=O)CNS(=O)(=O)c1ccccc1 -2.2%
CCCC(NC(=O)c1ccccc1)c1nc2ccccc2n1Cc1ccc(C(=O)OC)o1 (stereo not given) 0.5%
CC(=O)Nc1ccc(NC(=O)CSc2nnnn2C2CCCCC2)cc1 -2.8%
CCCCn1c(-c2cccc(C)c2)nc2cc3[nH]c(=O)c(C(C)C)nc3cc21 7.2%
COc1ccc(CCNC(=O)NS(=O)(=O)c2ccc(C)cc2)cc1OC -3.4%
CCN(CC(=O)Nc1ccccc1C(=O)NC1CC1)Cc1cccs1 -0.1%
CCOc1ccc(CN2CCN(Cc3c[nH]c4ccccc34)CC2)cc1 35.2%
CCOC(=O)C1CCN(Cc2c(C(=O)N3CCOCC3)nc3c(C)cccn23)CC1 -2.4%
O=C(CCS(=O)(=O)c1ccccc1)NC1CCCC1 -1.3%
CCCCn1nnnc1C1(C)CCC(=O)N1Cc1ccc(OC)c(OC)c1 (stereo not given) -1.7%
C[N+](C)(C)CCNC(=O)c1c[nH]c2ccccc12 -7.5%
COC(=O)CCc1sc(Nc2ccc(Br)cc2)nc1-c1ccc(OC)cc1 7.1%
Cc1ccc2oc(C(=O)N3CCN(C)C[C@@H]3C(C)C)c(C)c2c1 1.3%
COCCn1c(C)cc(C(=O)COC(=O)/C=C/c2cccc(OC)c2)c1C -3.8%
Cc1cc(C)cc(NC(=S)NCCCN2CCOCC2)c1 -0.8%
CC(=O)c1cccc(-c2cnc3c(NC=O)cc(-c4ccccc4Oc4ccccc4)cn23)c1 13.9%
CC1Cc2nc(SCC(=O)Nc3ccccc3F)n(C)c(=O)c2S1 (stereo not given) 3.3%
Cc1cc2oc(=O)cc(CN(C)Cc3ccccc3)c2cc1Cl -1.1%
COc1ccc(F)cc1C(=O)COC(=O)c1n[nH]c(=O)c2ccccc12 3.6%
COc1cccc(CNc2nc(NCc3cccs3)nc3ccsc23)c1 21%
CC(=O)NC(c1ccccc1)c1nc(-c2cccc(C(C)C)c2)cs1 (stereo not given) -1.9%
O=C(Cc1coc2ccc3ccccc3c12)NCc1cccs1 -2.5%
CCCn1nc(C(=O)Nc2ccc3nc(C)sc3c2)c2ccccc2c1=O -2.4%
COc1cc(NC(=O)c2ccccc2)c(OC)cc1NC(=O)Cc1ccccc1 0%
COc1ccc(S(=O)(=O)NCC(c2ccco2)N2CCOCC2)cc1 (stereo not given) -1.5%
CC(=O)C[C@@H]1OC[C@H](C)N1S(=O)(=O)c1ccc(C)cc1 -6.7%
Cc1ccc(Nc2cc(=O)n(C3CCCCC3)c(=O)[nH]2)cc1C -1.1%
O=C(CS(=O)(=O)c1cn(Cc2ccc(Cl)cc2)c2ccccc12)N1CCOCC1 -1.9%
COC(=O)[C@H](C)[C@H]1C[C@]1(C)[C@H](NC(=O)OCc1ccccc1)c1ccccc1 5.6%
CC1(C(=O)NCc2ccccc2)CSCC(=O)N1CCCN1CCOCC1 (stereo not given) 4.3%
COC(=O)C1=C(C(=O)OC)C(c2cc([N+](=O)[O-])ccc2O)c2sc(=O)[nH]c2S1 (stereo not given) 7.4%
Cc1ccc(S(=O)(=O)N2CCC(=O)N([C@H](COCc3ccccc3)C(C)C)CC2)cc1 -7.5%
CCCCCC(O)(CCN1CCCCC1)c1ccccc1 (stereo not given) 1.7%
O=C(Cn1c[n+](CC(=O)c2ccc([N+](=O)[O-])cc2)cn1)c1ccc([N+](=O)[O-])cc1 0.3% and 0%
Nc1cc(N)nc(SCc2ccc(Cl)cc2)n1 0.3%
Cc1c(C(C)(C)O)[nH]c2ccc(C#N)cc12 2.3%
COc1ccc(CC(NC(C)=O)C(=O)NC2CCN(C(=O)c3ccc(Cl)cc3)CC2)cc1 (stereo not given) -6.3%
O=C(NCC1CCCO1)C1CCN(C2CCN(C(=O)C3CCCCC3)CC2)CC1 (stereo not given) 1.8%
CC1CCCC(C)N1C(=O)CSc1nnnn1C1CCCC1 (stereo not given) -4%
CCOC(=O)CN1CC23C=CC(O2)C(C(=O)Nc2ccc(F)cc2)C3C1=O (stereo not given) 1.3%
CC(=O)c1cnc(SCC(=O)O)nc1C -1%
CCNC(=O)C1(C)CCCN(C(=O)c2c(C)noc2C)C1 (stereo not given) -7.3%
O=C1CCC([N+](=O)[O-])C(c2ccccc2Br)N1 (stereo not given) -1.2%
O=C(CC(CC(=O)c1ccccc1)c1ccco1)c1ccccc1 4.2%
COc1ccccc1N1CCN(c2ccc([N+](=O)[O-])nc2)CC1 -3.5%
COc1ccc(OCc2nnc3n2N=C(c2ccccc2)C(CC(=O)O)S3)cc1 (stereo not given) 32.9%
COc1ccc(C2CC(c3cccs3)=NN2C(=O)CSc2nnc(N)s2)cc1OC (stereo not given) -3.2%
NC(=O)c1ccccc1N(Cc1ccccc1)S(=O)(=O)c1ccccc1 11.2%
CSc1nc2nc(-c3cccc(C(F)(F)F)c3)ccn2n1 -1.7%
CSc1nc2sc3c(c2c(=O)[nH]1)CCc1ccccc1-3 -6.9%
COc1cc(Br)c(-c2sc(Nc3ccccc3)n[n+]2-c2ccccc2)cc1OC -3.6%
COc1cc(C(=O)NCc2nnc(SCC(=O)Nc3nc4ccc(C)cc4s3)o2)cc(OC)c1OC -6.4%
Cc1ccc(CN(C)Cc2cc(=O)oc3cc(C)c(Cl)cc23)cc1 -0.1%
CSCCC(C(=O)NC(C)(C)C)n1c(-c2ccccc2)nc2ccccc21 (stereo not given) -0.9%
CCCCNC(=O)C[C@@H]1C[C@@]2(C(=O)OC)CC(C)(C)CC=C2N(Cc2ccco2)C1=O -4.4%
CC(C)OC(=O)CC(=O)CC(O)c1cccc([N+](=O)[O-])c1 (stereo not given) -10.1%
CCCCN(CCCC)CC(O)Cn1c2ccccc2c(=O)c2ccccc21 (stereo not given) 11.9%
O=S(=O)(NCC1CC1)c1ccc(F)c(Cl)c1 -8.8%
C#CCN1CC(C)/C(=N/O)CC1C (stereo not given) 0.9%
COc1ccc(C2(c3ccc(OC)cc3)NC(=O)N(CC(=O)Nc3cc(C)on3)C2=O)cc1 5.1%
Cc1cnc(C(=O)OCC(=O)N2CCc3ccccc32)cn1 0.3%
Cc1ccc(-c2nnn(CC(=O)N(Cc3ccco3)C(C(=O)NC(C)(C)C)c3ccncc3)n2)o1 (stereo not given) 3.8%
COc1cc(C(=O)Nc2cc(C(F)(F)F)ccc2N2CCOCC2)ccc1O -2.1%

inhibition, active:
CCCCNC(=O)C(C)N(CCN(C)C)C(=O)CCCN1C(=O)NC(c2ccc(Cl)cc2)C(C(=O)OCc2ccccc2)=C1C (stereo not given) 65.1%
COc1ccc(-c2oc3ncnc(NCCCO)c3c2-c2ccc(OC)cc2)cc1 70.3%
Cc1ccc(NC(=O)c2cc(-c3ccc(C)o3)nc3ccccc23)nc1 71.4%
COc1ccc(NC(=O)/C(Cl)=C(/Cl)S(=O)Cc2ccc(C)cc2)cn1 (stereo not given) 103%
CCCC(C(=O)n1nc(C)cc1C)C(NS(=O)(=O)c1ccc(C)cc1)c1ccccc1 (stereo not given) 66%
CC(CC(=O)Nc1cc(C(F)(F)F)ccc1Cl)c1ccccc1 (stereo not given) 83.7%
CCOc1ccc(N2C(=O)/C(=C/c3ccc(C)o3)N(C)C2=S)cc1 76.4%
COc1ccccc1CN1CCN(C(c2ccccc2)c2ccccc2)CC1 69.5%
O=C(NCc1ccccc1)C(c1ccccc1)N(C(=O)c1csnn1)c1ccc(F)cc1 (stereo not given) 56.4%
COc1ccccc1C1=Nc2cccc3cccc(c23)N1 65.7%
CCOc1ccc(C(C)=O)cc1COC(=O)c1cnc(Cl)c(Cl)c1 57.6%
CS(=O)(=O)N(CC(O)Cn1c2ccccc2c2ccccc21)c1cccc2ccccc12 (stereo not given) 86.5%
COc1ccc(-c2csc(Nc3ccc(O)cc3)n2)cc1 67.8%
Nc1c(C(=O)c2cccs2)sc2nsc(SCCN3CCCCC3)c12 94.6%
COc1ccccc1N1CCN(c2ncnc3sc(C)c(-c4ccccc4)c23)CC1 57.5%
Cc1cccc2sc(N(CCCN(C)C)C(=O)CCS(=O)(=O)c3ccccc3)nc12 90.8%
COC(=O)[C@H](Cc1ccccc1)NC(=O)[C@@H]1C[C@H]1[C@@H](NC(=O)OCc1ccccc1)c1ccccc1 106%
